# Data from PubChem BioAssay AID624405 (Broad Institute, 2012).
# About 250 (13%) of roughly 1,900 compounds were called active. Roughly 4% stayed inconclusive and do not appear here.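 The calls were made as follows: active = fitted curve reaches 40% rescue activity at or below the top valid dose, in every test run; inconclusive = test runs disagree, some active and some inactive; inactive = every run misses the threshold or moves the wrong way.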 These entries were drawn from the full list. Results with a measured potency or affinity are listed apart.
# Experiment: rescue of simvastatin-induced ATP loss – cell-based, C2C12 myotubes, ATP luminescence, cherry pick, dose response (AID 624405);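 also: myotubes are challenged with simvastatin at 10 µM to lower ATP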
# Conditions: 48 h, scaled: DMSO wells 0, geranylgeraniol wells 100; series mostly up to 19.5 µM
row,SMILES,outcome
1,C[C@@H]1CCCCO[C@@H](CN(C)Cc2ccc(C(F)(F)F)cc2)[C@H](C)CN([C@@H](C)CO)C(=O)c2cc(NC(=O)c3ccncc3)ccc2O1,inactive
2,C[C@H]1CCCCO[C@@H](CN(C)C(=O)Nc2ccc3c(c2)OCO3)[C@@H](C)CN([C@@H](C)CO)C(=O)c2cc(NS(=O)(=O)c3cccs3)ccc2O1,inactive
3,COc1ccc(S(=O)(=O)Nc2ccc3c(c2)C(=O)N([C@@H](C)CO)C[C@H](C)[C@@H](CN(C)S(=O)(=O)c2cccs2)OCCCC[C@@H](C)O3)cc1,inactive
4,CCOc1ccc(C2SCC(=O)N2c2c(C)n(C)n(-c3ccccc3)c2=O)cc1 (stereo not given),inactive
5,COc1ccccc1Oc1ccc2c(c1)C(=O)N(c1ccc(O)cc1)C2=O,inactive
6,C[C@@H]1CN([C@H](C)CO)C(=O)c2cc(C#CC3CCCCC3)cnc2O[C@@H]1CN(C)C(=O)C1CCCCC1,inactive
7,COc1ccc(Br)cc1C1SCCN1S(C)(=O)=O (stereo not given),inactive
8,CCC12CC3CC(C1)CC(C(=O)NNC(N)=O)(C3)C2,inactive
9,COCCNC(=O)C(c1ccc(C)o1)N(Cc1ccc(OC)cc1)C(=O)Cn1nnc2ccccc21 (stereo not given),inactive
10,C=CCOc1ccc(/C(CC)=N/O)cc1OC,inactive
11,CS(=O)(=O)N(CC(=O)NCc1ccco1)c1ccc(OCc2ccccc2)cc1,inactive
12,COc1cccc(NC(=O)N(C)C[C@H]2Oc3ncc(C#Cc4ccc(F)cc4)cc3C(=O)N([C@@H](C)CO)C[C@@H]2C)c1,inactive
13,CC(C)NC(=O)N1[C@H](CO)[C@@H](c2ccc(-c3ccc(F)cc3)cc2)[C@@H]1C#N,inactive
14,CC(C)NC(=O)N1[C@H](C#N)[C@@H](c2ccc(-c3ccc(F)cc3)cc2)[C@@H]1CO,inactive
15,COc1ccc(CC(=O)NC(CC(=O)O)c2cccc([N+](=O)[O-])c2)cc1 (stereo not given),inactive
16,CC(C)NC(=O)N1[C@@H](C#N)[C@H](c2ccc(-c3ccc(F)cc3)cc2)[C@@H]1CO,inactive
17,COc1ccc(-c2ccc([C@H]3[C@@H](C#N)N(C(=O)NC4CCCCC4)[C@@H]3CO)cc2)cc1,inactive
18,N#C[C@H]1[C@H](c2ccc(-c3ccc(F)cc3)cc2)[C@@H](CO)N1C(=O)Cc1ccccc1,inactive
19,N#Cc1ccc(Oc2ccc(/C=N/O)cn2)cc1,inactive
20,COc1ccc(N2CCN(C(=O)COc3ccc4c(C)cc(=O)oc4c3C)CC2)cc1,inactive
21,C[C@H]1CN([C@@H](C)CO)C(=O)c2cc(NS(=O)(=O)c3ccc(Cl)cc3)ccc2O[C@H]1CN(C)S(=O)(=O)c1cccs1,inactive
22,C[C@@H]1CN([C@@H](C)CO)C(=O)c2cc(NC(=O)Nc3ccc(F)cc3)ccc2O[C@@H](C)CCCCO[C@@H]1CN(C)S(=O)(=O)c1cccs1,inactive
23,COCCCn1cnc2c(c1=O)c1nc3ccccc3nc1n2-c1ccccc1,inactive
24,C[C@@H]1CN([C@@H](C)CO)C(=O)Cc2cc(NC(=O)Cn3cnnn3)ccc2O[C@H]1CN(C)Cc1ccc(Oc2ccccc2)cc1,inactive
25,COc1ccc(N2Nc3n[nH]c(N)c3N2)cc1,inactive
26,C[C@@H]1CCCCO[C@H](CN(C)Cc2ccc(C(F)(F)F)cc2)[C@H](C)CN([C@@H](C)CO)C(=O)c2cc(NC(=O)c3ccncc3)ccc2O1,inactive
27,O=C(NC1CCN(C(=O)NCc2ccccc2)CC1)c1ccco1,inactive

row,SMILES,outcome
1,COc1ccc(-c2cnc3c(c2)C(=O)N([C@H](C)CO)C[C@H](C)[C@H](CN(C)S(=O)(=O)c2ccc(C)cc2)O3)cc1,inactive
2,Cc1noc(C)c1NC(=O)Nc1ccc2c(c1)CC(=O)N([C@H](C)CO)C[C@@H](C)[C@@H](CN(C)Cc1ccc(Cl)c(Cl)c1)O2,inactive
3,O=CN1CCC(=O)N(Cc2ccccc2)c2ccccc21,inactive
4,Cc1cccc(NC(=O)c2ccc(OC3CSC3)cc2)c1,inactive
5,COc1cc(NC(=O)c2ccccc2)c(OC)cc1Cl,inactive
6,COc1ccc(C2NC(C(=O)O)Cc3c2[nH]c2ccccc32)cc1OC (stereo not given),inactive
7,O=C1C[C@@H]2c3c(cccc3CN1Cc1ccc(Br)cc1)C[C@@H](O)[C@H]2O,inactive
8,O=C1C[C@@H]2c3c(cccc3CN1Cc1ccc(Cl)cc1)C[C@@H](O)[C@H]2O,inactive
9,COc1ccc(CN2[C@H](CO)[C@H]3c4ccccc4N(C(=O)c4ccccc4)C[C@H]32)cc1,inactive
10,O=C(CSc1nc2ccccc2[nH]1)Nc1ccc2c(c1)OCCO2,inactive
11,CCOc1ccc(NC(=O)CN(Cc2ccccc2)S(C)(=O)=O)cc1,inactive
12,CCOC(=O)Cc1nnc(NC(=O)COc2ccc(OC)cc2)s1,inactive
13,Cc1cccc(Nc2nc(CC(=O)O)cs2)c1,inactive
14,C[C@@H]1CN([C@H](C)CO)C(=O)c2cc(C3=CCCCC3)cnc2O[C@@H]1CN(C)C(=O)c1ccccn1,inactive
15,C[C@H]1CN([C@@H](C)CO)C(=O)c2cc(NC(=O)Cc3cn(C)c4ccccc34)ccc2O[C@@H]1CN(C)S(=O)(=O)c1cccs1,inactive
16,Cc1cc(C)nc(N2CCCC(C(=O)NCc3cccs3)C2)n1 (stereo not given),inactive
17,S=C(NCc1ccc(Cl)cc1)Nc1ccccc1,inactive
18,COc1ccc(S(=O)(=O)Nc2ccc3c(c2)CC(=O)N([C@H](C)CO)C[C@H](C)[C@@H](CN(C)Cc2ccc(C(F)(F)F)cc2)O3)cc1,inactive
19,Cn1c(-c2sc3cc(C(F)(F)F)cnc3c2-c2cccnc2)n[nH]c1=S,inactive
20,CC1(C)CC(C(=O)Nc2nccs2)CCO1 (stereo not given),inactive
21,C[C@@H]1CN([C@@H](C)CO)C(=O)c2cc(NS(=O)(=O)c3cccs3)ccc2O[C@H]1CN(C)S(=O)(=O)c1ccc(Cl)cc1,inactive
22,COc1ccc(OC)c(S(=O)(=O)Nc2ccccc2C)c1,inactive
23,CCCOn1nnnc1-c1ccccc1,inactive
24,C[C@@H]1CCCCO[C@H](CN(C)C(=O)Nc2cccc3ccccc23)[C@H](C)CN([C@@H](C)CO)C(=O)c2cc(NS(=O)(=O)c3ccc(Cl)cc3)ccc2O1,inactive
25,CC1CCN(c2ncnc3c2cnn3Cc2ccc(Cl)cc2)CC1,inactive
26,C[C@H]1CN([C@@H](C)CO)C(=O)c2cc(C3=CCCCC3)cnc2O[C@@H]1CN(C)Cc1ccccc1F,inactive
27,COc1ccccc1OCCNC1CCCC1,inactive

row,SMILES,outcome
1,C[C@@H]1CN([C@H](C)CO)C(=O)Cc2cc(NS(=O)(=O)c3cn(C)cn3)ccc2O[C@@H]1CN(C)Cc1ccc(-c2ccccc2)cc1,inactive
2,CCOC(=O)c1nn(-c2cccc(Cl)c2)c(C)c1C(C)=O,inactive
3,O=C(Cn1cnc2c(cnn2-c2ccccc2)c1=O)c1ccc(Cl)cc1,inactive
4,COc1ccc(NC(=O)Nc2cccc3c2O[C@@H](CN(C)C(=O)Nc2cccc4ccccc24)[C@@H](C)CN([C@H](C)CO)C3=O)cc1,inactive
5,C[C@@H]1CN([C@@H](C)CO)C(=O)c2cc(N(C)C)ccc2O[C@H]1CN(C)Cc1ccc(-c2ccccc2)cc1,inactive
6,Oc1ccccc1/C=N/c1c(-c2ccco2)nc2ccccn12,inactive
7,CC(c1nc2ccccc2c(=O)[nH]1)N1CCN(C)CC1 (stereo not given),inactive
8,C[C@H]1CN([C@@H](C)CO)C(=O)c2cc(NS(=O)(=O)c3cccs3)ccc2O[C@H]1CN(C)Cc1ccc(Cl)c(Cl)c1,inactive
9,O=C(Nc1ccc(S(=O)(=O)N2CCCCC2)cc1)c1ccco1,inactive
10,O=C(NCc1ccco1)C1CCCN(S(=O)(=O)c2ccccc2)C1 (stereo not given),inactive
11,C[C@@H]1CN([C@H](C)CO)C(=O)c2cc(NC(=O)Cc3cn(C)c4ccccc34)ccc2O[C@H]1CN(C)Cc1ccc(-c2ccccc2)cc1,inactive
12,C[C@H](CO)N1C[C@H](C)[C@H](CN(C)Cc2ccc(C(=O)Nc3ccccc3N)cc2)Oc2ccc(NC(=O)Cn3cnnn3)cc2C1=O,inactive
13,C[C@H]1CN([C@@H](C)CO)C(=O)c2cc(NC(=O)Cc3cn(C)c4ccccc34)ccc2O[C@@H]1CN(C)Cc1ccc(C(F)(F)F)cc1,inactive
14,CC(=O)N(C)c1ccc(OCC(O)COc2ccc(N(C)C(C)=O)cc2)cc1,inactive
15,Cc1cccc(NC(=O)C2CCCN(S(=O)(=O)c3cccc4nsnc34)C2)n1 (stereo not given),inactive
16,CN(C(=O)c1ccc(NC(=O)Cc2ccc(NC(=O)C3CCN(C(=O)CCc4ccccc4)CC3)cc2)cc1)C1CC1,inactive
17,CCCc1cc(Nc2c(C)n(C)n(-c3ccccc3)c2=O)n2c(nc3ccccc32)c1C#N,inactive
18,Cc1ccc(S(=O)(=O)Nc2cccc3c2O[C@@H](CN(C)Cc2ccc(C(F)(F)F)cc2)[C@H](C)CN([C@H](C)CO)C3=O)cc1,inactive
19,C[C@@H]1CCCCO[C@@H](CN(C)S(=O)(=O)c2ccc(Cl)cc2)[C@H](C)CN([C@H](C)CO)C(=O)c2cc(NS(C)(=O)=O)ccc2O1,inactive
20,O=C(Nc1ccc(NC(=O)c2ccco2)nc1)c1ccccn1,inactive
21,COc1ccc(NC(=O)Nc2ccc3c(c2)C(=O)N([C@@H](C)CO)C[C@@H](C)[C@H](CN(C)Cc2ccc(C(F)(F)F)cc2)OCCCC[C@H](C)O3)cc1,inactive
22,O=C(NCC12CC3CC(CC(C3)C1)C2)c1nn2c(c1Cl)NC(c1ccco1)CC2C(F)(F)F (stereo not given),inactive
23,COc1ccc(NC(=O)Nc2ccc3c(c2)C(=O)N([C@H](C)CO)C[C@H](C)[C@@H](CN(C)Cc2ccc(C(F)(F)F)cc2)OCCCC[C@@H](C)O3)cc1,inactive
24,COc1ccc(NC(=O)N(C)C[C@H]2Oc3c(NC(=O)Nc4cccc5ccccc45)cccc3C(=O)N([C@H](C)CO)C[C@H]2C)cc1,inactive
25,Cc1noc(C)c1S(=O)(=O)N(C)C[C@H]1Oc2ccc(NC(=O)Nc3cccc4ccccc34)cc2CC(=O)N([C@H](C)CO)C[C@@H]1C,inactive
26,COc1ccccc1N1CCN(Cc2nc3ccsc3c(=O)[nH]2)CC1,inactive
